Screens from PubChem BioAssay.
V-ATPase pH = regulators of yeast V-ATPase proton pumping, primary screen, pHLuorin cytosolic pH fluorescence | S. cerevisiae | response, % at 10 µM | 350,000 compounds, 0.37% hits | AID 504577, 2011; in the data active = response mostly above about 7.3%, no sharp cut-off; inactive = mostly below about 5.4%; also: actives read high
Yeast superoxide = reduction of superoxide in aged yeast, primary screen, HTS. S. cerevisiae aged cells, superoxide DHE fluorescence; stronger effect = lower value. AID 2690, 2010. superoxide response (% of plate mean), % at 10 µM. 330,000 compounds, 0.18% hits;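 active = superoxide response under a set limit, about three screen SD below normal, cut at about 65% in these data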;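 also: yeast aged for seven days with compound at 30 °C before DHE staining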
iPSC survival up = enhancers of single-cell hiPSC survival, primary screen, ATPlite luminescence; 100% = ROCK inhibitor wells, 0% = DMSO; survival enhancement, % at 20 µM; 360,000 compounds, 0.044% hits; AID 602274, 2012; in the data active = survival enhancement above about 18%;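 also: cells exposed to compounds for 16 hours before the ATP read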
Fh CTSL1 inh = Fasciola hepatica cathepsin L1 inhibitors, primary screen, counter-screen for PFM18AAP inhibitor project, biochemical, QFRET, fluorogenic peptide substrate; AID 1906, 2009; inhibition, % at 5.96 µM; recombinant F. hepatica cathepsin L1, Z-Leu-Arg-MCA fluorescence; 300,000 compounds, 0.49% hits;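 active = inhibition above the mean of all tested compounds plus 3 SD, set per screening campaign, cut at about 17% in these data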
Of the large screens only hits and unclear results are named; the others gave an inactive call. The list is not random: actives were taken first. Their share in the collection is about 1%.

COC(=O)C1=C(C)N(c2ccc(OC)c(OC)c2)C(=O)C1	Fh CTSL1 inh 20
Cc1ccc(OC(=O)c2ccccc2)cc1C	none (no result: Yeast superoxide, Fh CTSL1 inh)
CCOC(=O)C1C(=O)NC(c2ccccc2)=NC1c1cccc(Br)c1 (stereo not given)	Fh CTSL1 inh 22
CCn1cc(C(=O)NCc2ccccc2OC)c(=O)c2ccc(C)nc21	none (no result: V-ATPase pH, iPSC survival up)
Cc1cccc(-c2cc3nc(-c4ccccc4)cc(N4CCC5(CC4)OCCO5)n3n2)c1	Fh CTSL1 inh 20
CCOCCCNC(=O)C(NC(=O)c1ccc(NC(C)=O)cc1)c1ccccc1 (stereo not given)	Yeast superoxide 61
COc1ccc(C(=O)N[C@H](C(=O)NCc2ccco2)C(C)C)cc1	Fh CTSL1 inh 19
COc1cccc(N2CCN(C(=O)c3ccc(-c4ccccc4)cc3)CC2)c1	none
CC(C)Cn1c(=S)[nH]c2cc(C(=O)O)ccc2c1=O	none
O=C(CSc1nnc(C2CC2)n1C1CC1)Nc1cccc(Br)c1	none (no result: Fh CTSL1 inh)
CC(C)c1onc(C(=O)NCc2cccs2)c1[N+](=O)[O-]	Fh CTSL1 inh 23
Cc1cc(Cl)c(S(N)(=O)=O)cc1OCC(N)=O	none
O=C(c1ccco1)N(CCC(c1ccccc1)c1ccco1)Cc1ccco1 (stereo not given)	Fh CTSL1 inh 26
CN(CCO)c1nc(N)c2c(N)nc3c(c2c1C#N)CC(=O)N3C1CCCC1	none (no result: V-ATPase pH, iPSC survival up)
CC1CCCCC12NC(=O)N(CC(=O)N1CCN(S(=O)(=O)c3ccc4c(c3)CCC4)CC1)C2=O (stereo not given)	V-ATPase pH 25 (no result: Yeast superoxide, Fh CTSL1 inh)
O=C(/C=C\c1ccc(-c2ccccc2)o1)c1ccccc1	Fh CTSL1 inh 66
CN1CCN(C(=O)C2=C[C@@H](c3ccc(Br)cc3)C[C@@H](OCc3ccc(CO)cc3)O2)CC1	Fh CTSL1 inh 17
O=C(CC(c1ccccc1)c1ccccc1O)NCc1ccccc1 (stereo not given)	Fh CTSL1 inh 18
CCC(C)C(NC(=O)OC(C)(C)C)C(=O)NCc1ccco1 (stereo not given)	Fh CTSL1 inh 20
O=C(Cc1ccc2c(c1)OCCO2)N1CCN(S(=O)(=O)c2cccc(Cl)c2Cl)CC1	none
COc1ccccc1CN(C(=O)CNC(=O)c1ccco1)C(C(=O)NCC1CCCO1)c1ccccc1 (stereo not given)	none
N#Cc1cccc(-c2csc(C(O)c3ccc(F)cc3)n2)c1 (stereo not given)	none (no result: V-ATPase pH, Yeast superoxide, Fh CTSL1 inh)
CCOC(=O)CSC1=NC(=O)/C(=C\c2ccc(Cl)cc2)S1	V-ATPase pH 11
CCOC(=O)NC(=O)/C(C#N)=N\Nc1cccc(Cl)c1	none
O=C(COC(=O)CC1Sc2ccccc2NC1=O)NCc1ccccc1 (stereo not given)	none
CCc1c(C)sc(NC(=O)c2ccccc2[N+](=O)[O-])c1C(N)=O	none
Cc1[nH]c2ccccc2c1CCNC(=O)CCC(=O)c1ccccc1	V-ATPase pH 17
O=C(NC1(O)C(=O)c2ccccc2C1=O)c1ccccc1	Fh CTSL1 inh 64
CCCc1cc(=O)oc2cc(OCc3cc(OC)c(OC)c(OC)c3)c(Cl)cc12	none
COc1ccc(C(=O)/C(C#N)=N/Nc2ccc([N+](=O)[O-])cc2)cc1	none
O=C(COC(=O)c1cccc(Cl)c1)NCCN1C(=O)CSC1=O	V-ATPase pH 16
O=C(NC1CCCN(Cc2ccc(Cl)cc2)C1)c1c(F)cccc1F (stereo not given)	Fh CTSL1 inh 28
CN(c1ccc([N+](=O)[O-])cc1/C=N/NC(=O)COc1ccccc1)C1CCCCC1	none
Cc1nc(N2CCOCC2)nc(Oc2ccccc2)c1[N+](=O)[O-]	none
COc1ccc(C2/C=C\CC(NS(=O)(=O)c3ccc(C)cc3)CC(=O)N2Cc2ccccc2F)cc1 (stereo not given)	none (no result: Fh CTSL1 inh)
CS(=O)(=O)c1ccc(C(=O)NCC2(N3CCCCC3)CCCCC2)cc1	Fh CTSL1 inh 29
CC(=O)Nc1ccc(S(=O)(=O)N2CCC(NC(=O)C(Cc3ccc(C)cc3)NC(C)=O)CC2)cc1 (stereo not given)	none (no result: Yeast superoxide, Fh CTSL1 inh)
N#Cc1c(NCCCO)nc(-c2ccco2)c2c1CCCC2	Fh CTSL1 inh 18
CC1(C)CC(=O)C(C2C3=C(CC(C)(C)CC3=O)Oc3ccccc32)=C(O)C1 (stereo not given)	Fh CTSL1 inh 17
O=C(NC1(O)C(=O)c2ccccc2C1=O)c1c(Cl)cccc1Cl	Fh CTSL1 inh 54
CC(C)CC(NC(=O)C(NC(=O)OC(C)(C)C)C(C)C)C(=O)N1CCCC1C(N)=O (stereo not given)	Fh CTSL1 inh 18
FC(F)(F)c1cc(-c2ccccc2)nc(NCc2cccnc2)n1	V-ATPase pH 20
CCOc1cc(N2CCOCC2)c(OCC)cc1NC(=O)COC(=O)c1cc2ccccc2cc1O	Fh CTSL1 inh 58
CN(CCc1ccccc1)C1CCCN(S(=O)(=O)CC(F)(F)F)C1 (stereo not given)	Fh CTSL1 inh 19
COc1ccc(-c2cc3c(=O)n(CC(=O)NCCCN4CCC(Cc5ccccc5)CC4)ncn3n2)cc1	Fh CTSL1 inh 20
COc1ccc(C(=O)NCC(C)(C)N2CCOCC2)cc1S(=O)(=O)NCc1ccc(Cl)cc1	V-ATPase pH 21 (no result: Yeast superoxide, Fh CTSL1 inh)
CN(C(=O)c1cccc(C(F)(F)F)c1)C1CCCc2ccccc21 (stereo not given)	none
O=C(O)c1ccc(N2CCS(=O)(=O)CC2)cc1	none
O=C(Nc1ccc(Cl)cc1Cl)c1cccc(N2C(=O)C=CC2=O)c1	V-ATPase pH 78
O=C(CC1CCCCC1)OCn1nnc2ccccc2c1=O	none
Cc1cc(C)c(OCC(=O)Nc2ccc(N3CCOCC3)cc2)c(Br)c1	none
Cc1cccc(NC(=O)CNC(=O)c2cc(C3CC3)nn2-c2ccccc2)c1C	V-ATPase pH 24 (no result: Yeast superoxide, Fh CTSL1 inh)
COc1ccccc1CNC(=O)COC(=O)C1CCN(S(=O)(=O)c2c(Cl)cccc2Cl)CC1	none (no result: Yeast superoxide, Fh CTSL1 inh)
CN1Cc2sc(NC(=S)NC(=O)c3ccccc3)c(C#N)c2CC1(C)C	V-ATPase pH 29 (no result: iPSC survival up)
COc1ccccc1NS(=O)(=O)c1cc(C(=O)NC2CC(C)(C)NC(C)(C)C2)ccc1Cl	none (no result: Yeast superoxide, Fh CTSL1 inh)
CC1(C)CN(c2ccsc2C(=O)O)C1=O	Fh CTSL1 inh 26
CC(Sc1nnnn1C)C(=O)Nc1ccc2c(c1)OCCO2 (stereo not given)	none
CCOc1cc(N2CCOCC2)c(OCC)cc1NC(=O)CSc1n[nH]c(N)n1	Fh CTSL1 inh 21
CNC(=O)[C@@]1(Cc2ccccc2)C=C[C@@H](C)N1C(=O)OC	none
CC(C)CN(CCNC(=O)CN1C(=O)COc2ccc(S(=O)(=O)N3CCC(C)CC3)cc21)CC(C)C	Fh CTSL1 inh 20
C[C@@H](c1ccccc1)N1C[C@H]2CCCN2c2cc(Br)ccc2S1(=O)=O	none (no result: Fh CTSL1 inh)
COc1ccccc1Cn1c(C)c(C(=O)NCc2ccco2)sc1=O	none (no result: V-ATPase pH, Yeast superoxide, Fh CTSL1 inh)
O=C(CN(C(=O)c1csnn1)c1cccc2c1CCCC2)NC1CCCC1	none
